Most compounds without a hit are left out; they make up all but 21% or so of the library.
Cycloheximide cs: counter-screen hit for Shiga toxin inhibitors, cycloheximide | max response, % | cell reporter, cycloheximide protein synthesis inhibition counterscreen | 300,000 compounds, 12% hits; in the data active = max response mostly above about 13%, no sharp cut-off; inactive = mostly below about 14%; also: read at 38.3 µM for the half of the compounds with a filed dose; 0% is about no effect
Shiga toxin inh: blocks Shiga toxin action in Vero cells | Vero cells, Shiga toxin protein synthesis inhibition reporter | inhibition, % at 38.7 µM | 290,000 compounds, 9.2% hits | AID 2315; in the data active = inhibition mostly above about 28%, no sharp cut-off; inactive = mostly below about 43%; also: 0% is about no effect
NS1 inh: influenza NS1 inhibition | 270,000 compounds, 0.4% hits | Potency, µM (highest dose often 46.1 µM), for inactives: at the top dose activity, positive = more growth; calls by dose curve; also: potency is read from the fitted curve at half-maximal effect; actives are rising curves; nearly all actives have a fitted effect of over 50% in size
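In this qHTS, NS1 from influenza A is expressed in budding yeast, where it slows growth. Cells are switched from glucose to 2% galactose medium (pH 6.0, -URA), treated with compound, and growth recovery is read at OD600.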
FBPA Giardia inh: Giardia lamblia aldolase inhibition. purified Giardia FBPA. Potency, µM (doses to about 59.6 µM), for the others: at the top dose activity, negative = inhibition, most hits filed as inhibitors. 290,000 compounds, 0.71% hits. AID 2451. A8B2U2; also: potency is read from the fitted curve at half-maximal effect; % is scaled to controls: 0 for no effect and ±100 for the full control effect; nearly all actives have a fitted effect of over 55% in size
Target sequence (A8B2U2 whole entry, looked up): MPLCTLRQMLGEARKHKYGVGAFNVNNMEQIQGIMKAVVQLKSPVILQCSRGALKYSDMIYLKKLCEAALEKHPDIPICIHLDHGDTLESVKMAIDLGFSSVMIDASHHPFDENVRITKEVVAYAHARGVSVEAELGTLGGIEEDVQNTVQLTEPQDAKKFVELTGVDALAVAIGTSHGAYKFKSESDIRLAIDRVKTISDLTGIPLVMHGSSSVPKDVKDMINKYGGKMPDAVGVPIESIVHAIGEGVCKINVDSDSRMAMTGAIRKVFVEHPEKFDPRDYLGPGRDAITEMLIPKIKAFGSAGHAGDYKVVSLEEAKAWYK
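Giardia FBPA (40 nM reagent) was preincubated 10 min at RT with compound (up to 57.5 uM final), then substrate plus GAPDH/TPI/NAD/arsenate coupling system with diaphorase/resazurin was added; resorufin fluorescence (525/598 nm) was read after 20 min.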
Pf growth 48h: inhibits P. falciparum growth in the first generation, 48 h | P. falciparum luciferase growth in erythrocytes, 48 h | Potency, µM (highest dose often 28.7 µM), without a hit: at the top dose activity change, negative = inhibition, most hits filed as inhibitors | 310,000 compounds, 5.9% hits; also: potency is read from the fitted curve at half-maximal effect; % is scaled to controls: 0 for no effect and ±100 for the full control effect
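Compounds are pin-transferred into medium, infected erythrocytes (2% hematocrit, 0.1% parasitemia final) are added, and plates sit one parasite generation at 37 C in 5% CO2. Detection reagent is then added and luminescence measured.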
Pf growth 96h: P. falciparum growth inhibition at 96 hours; P. falciparum luciferase reporter growth, 96 h; Potency, µM (series often up to 28.7 µM), for the others: at the highest dose activity change, negative = inhibition, most hits filed as inhibitors; 320,000 compounds, 6.9% hits; AID 504834; also: potency is read from the fitted curve at half-maximal effect; % is scaled to controls: 0 for no effect and ±100 for the full control effect
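P. falciparum expressing integrated firefly luciferase, in erythrocytes at 2% hematocrit, 0.05% parasitemia, incubated with compounds 96 h at 37 C, 5% CO2. Growth inhibition read as loss of luminescence; two-generation exposure targets delayed-death apicoplast inhibitors.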
* hit, by the source's call; i = inactive; ? = inconclusive; · = not tested or not shown; [ ] = another dose, or the depositor's remark. Unless noted, calls follow the shape of the dose curve; as a rule, active = well fitted curve in the direction sought with a large enough effect; inconclusive = small, poorly fitted or top-dose-only effect, or another doubt; inactive = no such curve, though single readings can be large; an effect the other way counts as inactive or inconclusive.

SMILES	Cycloheximide cs	Shiga toxin inh	NS1 inh	FBPA Giardia inh	Pf growth 48h	Pf growth 96h
COc1ccc(CCn2c(=N)c(C(=O)NC3CCCC3)cc3c(=O)n4ccccc4nc32)cc1	-1.3	-6.0	-3.7%	16.6%	?	?
Cc1cccc(N2CC(C)Cn3c2nc2c3c(=O)[nH]c(=O)n2C)c1 (stereo not given)	-0.6	-7.5	2.2%	-1.2%	-3.3%	0.5%
Cc1cccc(N2CCN(C(=O)COc3ccc4c(C)cc(=O)oc4c3C)CC2)c1C	1.6	-7.8	6.2%	·	11.7µM*	?
Cc1ccc(C)n1-c1ccc(C(=O)O)cc1	5.7	18.3	17.9%	-27.2%	·	-15.1%
Brc1ccc2c(c1)CN1CCCC1=N2	-3.4	-12.2	1.8%	-7.7%	10.4µM*	?
Cc1cc2c(c(C)c1Cl)C(c1ccc3c(c1)OCO3)CC(c1ccccc1)O2 (stereo not given)	13.6	27.7	·	-5.8%	·	·
CCC(C)(C)n1nnnc1C(c1ccc2ncccc2c1)N1CCN(Cc2ccc3c(c2)OCO3)CC1 (stereo not given)	-1.5	10.8	-2.4%	10.4%	-17.8%	167.7%
CCOc1ccccc1NC(=O)Nc1ccc(CC#N)cc1	17.2*	28.5	-10.6%	-13.5%	7.2%	14.6%
NCCCC[C@H](NC(=O)[C@H](CCCN=C(N)N)NC(=O)[C@H](CO)NC(=O)[C@H](CCCN=C(N)N)NC(=O)[C@@H](N)Cc1ccc(O)cc1)C(=O)N[C@@H](Cc1ccc(O)cc1)C(=O)N[C@@H](CO)C(=O)N[C@@H](CO)C(=O)N[C@@H](Cc1c[nH]c2ccccc12)C(=O)N[C@@H](Cc1ccc(O)cc1)C(=O)O	-0.8	-6.2	·	-3.5%	·	·
Cc1ccc(C(=O)N/N=C2\CC3CC=CC23)c(C)c1 (stereo not given)	62.6*	132.7*	·	-0.9%	14.2%	1.7%
COc1ccc(-c2c(C)c3cc(O)ccc3oc2=O)cc1	17.7*	23.6	-22.8%	2.0%	?	?
COc1cc(/C=C/[N+](=O)[O-])ccc1OCc1cccc(C(=O)O)c1	83.2*	131.3*	-0.6%	9.6%	42.5%	10.9%
O=C(O)c1ccccc1NCn1c(=S)sc2ccccc21	·	·	-0.3%	·	·	·
COc1ccc(Br)cc1C1CC(=O)N2CN(C)CSC2=C1C#N (stereo not given)	-1.9	9.4	-42.4%	?	·	?
CC(CN1CCN(C/C=C/c2ccccc2)CC1)c1ccccc1 (stereo not given)	-2.8	·	-8.1%	-15.3%	11.6%	-15.3%
Cc1[nH]cnc1CSCc1ccc(F)cc1	49.2*	31.3*	-10.3%	?	-7.2%	?
CCN(CC)S(=O)(=O)c1ccc2c(c1)nc(SCC(=O)N1CCCCCC1)n2-c1ccc(OC)cc1	-3.3	-3.9	8.1%	-1.0%	13.1µM*	·
O.O.[NH-]C1(C(=O)O)CCCC1.[NH-]C1(C(=O)O)CCCC1.[Ni+2]	·	·	-0.4%	·	·	·
COCCNC(=O)C(=O)Nc1ccc(Br)cc1	46.7*	71.1*	-1.6%	7.7%	152.5%	?
O=C(Cc1ccccc1)NNc1c2ccccc2nc2ccccc12	-2.5	-4.9	-14.9%	2.2%	-12.0%	81.3%
O=C(NC1C(=O)NNC1c1ccccc1)c1ccc(F)cc1 (stereo not given)	28.6*	88.0*	-2.0%	-8.1%	37.4%	20.3%
Cc1c(Cl)cccc1NC(=O)c1ccc(OCC(=O)NCc2ccccc2)cc1	-4.9	-7.4	11.3%	4.5%	-15.8%	?
OCCC1CN(Cc2cccnc2)CCN1CCc1ccccc1 (stereo not given)	11.8	1.9	-1.1%	1.7%	-10.9%	9.28µM*
COC(=O)N1C(=O)[C@@](c2ccccc2)(C(C)C)N1C(=O)OC	20.0*	10.2	-17.8%	-2.6%	-9.1%	-5.4%
COc1cc2c(c(OC)c1OC)-c1c(cc3c(c1OC)OCO3)CC(C)C(C)(O)C2OC(=O)c1ccccc1 (stereo not given)	-3.6	19.3	·	0.1%	·	·
SMILES	Cycloheximide cs	Shiga toxin inh	NS1 inh	FBPA Giardia inh	Pf growth 48h	Pf growth 96h
O=C(Nc1cccc(Cl)c1)C1C2C=CC3(O2)C1C(=O)N(CCCN1CCCCC1)C3C(=O)NC1CCCCC1 (stereo not given)	-6.5	-5.6	-6.8%	8.7%	-6.3%	-26.0%
Cc1cccc(C(=O)Nc2nc3ccc(S(C)(=O)=O)cc3s2)c1	36.1*	88.2*	15.0%	-9.3%	60.1%	-5.8%
COc1ccc2cc3cc(C(=O)NCC4CCCO4)oc3nc2c1 (stereo not given)	19.1	45.8*	-12.2%	-9.0%	?	2.8%
Cc1ccc(SCc2cn3cccnc3n2)cc1	40.5*	56.8*	-46.7%	-0.4%	85.2%	99.8%
Cc1cc2nc3c(c(=O)n2[nH]1)CCCC3	-0.9	3.0	8.5%	-12.6%	11.7µM*	6.4%
N#CCC(=O)Nc1nc(-c2ccc3c(c2)OCCO3)cs1	32.2*	55.7*	17.5%	1.0%	22.8%	10.4µM*
COc1ccc2nc3c(cc2c1)Cn1c-3nc2ccccc2c1=O	14.8	27.0	·	-11.8%	·	·
O=C(c1cccc(NS(=O)(=O)c2ccc(Br)cc2)c1)N1CCCCC1	·	·	·	·	-9.8%	23.7%
Cc1cccc(COc2ncnc3nc[nH]c23)c1	14.7	35.2*	0.7%	0.4%	8.9%	-20.1%
CCOC(=O)C1(CCCc2ccccc2)CCN(C2CCN(C(C)=O)CC2)CC1	-2.1	-12.1	1.8%	0.7%	?	?
COc1ccc(C2C(C#N)=C(SCC(=O)Nc3ccc(C)cc3)NC3=C2C(=O)CC(C)(C)C3)cc1 (stereo not given)	1.2	27.1	18.1%	-15.6%	13.1µM*	?
CCCCCc1ccc(OCCC[n+]2ccccc2)c(CCCCC)c1	-2.5	-12.1	-37.7%	-22.3%	1.85µM*	?
COc1ccccc1C(=O)NC(=O)COC(=O)c1ccc(NC(=O)CC#N)cc1	·	·	·	·	2.5%	-7.6%
Oc1ccc(NCc2ccc(OCc3ccccc3)cc2)cc1	49.9*	153.2*	-4.2%	?	1.2%[0.00184 µM]	2.8%
COc1cc(C=O)ccc1OCCCOc1ccccc1[N+](=O)[O-]	47.8*	64.1*	-21.3%	-6.8%	39.1%	11.4%
Cc1ccc(NS(=O)(=O)c2ccc(-n3cccn3)cc2)nc1	2.0	-5.2	-9.6%	·	-9.5%	?
COc1cccc(NC(=O)N2CCC(n3nnc4ccccc43)CC2)c1	-3.9	22.4	-0.5%	-0.9%	-19.0%	0.6%
Cc1ccc(N(C(=O)CNC(=O)c2ccco2)C(C(=O)NCC2CCCO2)c2ccccc2)c(C)c1 (stereo not given)	-8.8	-0.6	-8.7%	9.3%	-15.0%	15.3%
O=C(c1cc(COc2ccc3ncccc3c2)on1)N1CCCC1	32.9*	39.6*	-5.5%	·	36.9%	?
O=C(Cc1sc(Nc2ccccc2)nc1-c1ccccc1)NCc1ccccn1	38.9*	53.3*	·	-11.0%	13.3%	-6.1%
CCCCCCN(C(=O)CCCCCN1C(=O)NC(c2ccccc2-c2ccccc2)C(C(=O)OCc2ccccc2)=C1C)C(C(=O)NCCCC)c1ccc(OCC(=O)OC)c(C(=O)OC)c1 (stereo not given)	·	·	·	-0.7%	·	·
Cn1c(SCc2ccccc2[N+](=O)[O-])nnc1-c1cccnc1	23.5*	51.4*	·	-0.9%	61.9%	?
c1ccc2c(c1)Cc1ccccc1O2	·	·	·	·	9.8%	117.9%
COCC(=O)N1CCC(Oc2ccc(C(=O)NCc3cc(C(C)C)no3)cc2)CC1	7.6	6.2	-16.0%	·	3.0%	?
COc1ccccc1NS(=O)(=O)c1ccc(NC(=O)N2CCCCC2)cc1	-3.3	0.9	-2.6%	·	-6.0%	18.4%
CNc1nc(-c2ccc3c(c2)CCN3C(=O)c2ccccc2C)cs1	33.8*	64.4*	11.7%	-15.9%	?	-12.0%
C/C(=N\NC(=O)c1ccc(N/N=C(\C)c2ccc(O)cc2)cc1)c1ccc(O)cc1	40.3*	68.2*	17.1%	-2.1%	-7.4%	-15.3%

Screening data: PubChem BioAssay, National Center for Advancing Translational Sciences (NCATS)
